Results as given in PubChem BioAssay (NCATS).
Results filed as inconclusive are left out. Activity calls are given as the source filed them. Unless noted, calls come from the whole dose curve; as a rule, active = well fitted curve in the direction sought with a large enough effect; inconclusive = small, poorly fitted or top-dose-only effect, or another doubt; inactive = no such curve, though single readings can be large; an effect the other way counts as inactive or inconclusive.

What was measured:
[1] = target: Lysosomal acid glucosylceramidase (Homo sapiens) (UniProt P04062); test: Glucocerebrosidase-p2 (AID 348; in the data active = potency below about 10 µM; note: potency is the fitted concentration of half-maximal effect); conditions: purified GBA, blue fluorogenic substrate, 40 min
Outline: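 Normal human glucocerebrosidase (0.2 nM) with blue fluorogenic substrate (80 uM final) in citrate/phosphate pH 5.9 with 10mM sodium taurocholate, 0.01% tween-20; 40 min RT, NaOH/glycine stop; fluorescence Ex 365/Em 440; AC50 from a titration from 0.6 nM upwards.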

[2] = AP1 Signaling Pathway (AID 357; active = well fitted curve in either direction with a large enough effect, not every such curve was filed as active;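 note: ME-180 reporter cells stimulated with EGF at its EC50 level; % is set by controls: 0 for no effect and ±100 for the full control effect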)
Outline: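 First, ME-180 AP-1-bla cells were cultured overnight at 37 °C in low-serum Opti-MEM. Next, titrated compounds with EC50 EGF were incubated 5 hours. Finally, CCF4 was added for 2.5 hours and the 460/530 nm ratio recorded.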

[3] = target: Cytochrome P450 1A2 (Homo sapiens) (UniProt P05177); test: p450-cyp1a2 (AID 410; calls by dose curve;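 note: -100% = full effect of reference inhibitor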)
Outline: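 Luminescent demethylation readout: Luciferin-ME (100uM, equal to Km) turned over by 20nM CYP1A2 for 60 min at room temperature after NADPH regeneration addition, following 10 min compound preincubation. Normalization used 57 uM furafylline as full inhibition.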

[4] = NFAT Signaling Pathway (AID 444; active = well fitted curve in either direction with a large enough effect, not every such curve was filed as active;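 note: carbachol stimulus at about its EC50 of 1 µM final; % is set by controls: 0 for no effect and ±100 for the full control effect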); conditions: Jurkat NFAT-bla M1, carbachol, beta-lactamase ratio, 5 h; at 17.2 µM (top of the series) unless noted
Outline: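 Jurkat cells with NFAT-driven β-lactamase reporter and co-expressed M1 receptor, stimulated with carbachol (final 1 uM, ~EC50), compound titration, 5 h at 37 °C. CCF4 loaded 1 h at RT; 460/530 nm ratio gave %activity and AC50.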

[5] = Stat Signaling Pathway (AID 446; active = well fitted curve in either direction with a large enough effect, not every such curve was filed as active;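 note: ME-180 cervical cancer cells given 40 pM IL-6 alongside compound; SIE-controlled beta-lactamase reporter measured as 460/530 nm FRET emission ratio; % is set by controls: 0 for no effect and ±100 for the full control effect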)
Outline: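 Compound effects on IL-6-induced STAT reporter activity were measured in ME-180 cells. After overnight culture, cells were co-treated with 40 pM IL-6 for 5 hrs before beta-lactamase substrate loading at room temperature.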

[6] = target: Glucocorticoid receptor (Homo sapiens) (UniProt P04150); test: GR-GFP Redistribution (AID 450;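 active = compounds whose dose series gives a full or clear partial fitted curve of increased nuclear translocation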; note: potency is the fitted concentration of half-maximal effect); conditions: U2OS GR-GFP nuclear translocation, laser cytometry, 2 h
[7] = target: Glucocorticoid receptor (Homo sapiens) (UniProt P04150); test: GR-EFC Redistribution (AID 451; calls by dose curve; note: potency is the fitted concentration of half-maximal effect); conditions: CHO-K1 GR-EFC translocation, beta-gal luminescence, 2 h
Outline: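 CHO-K1 cells expressing nuclear EA and GR-ED fragments of b-gal; compounds titrated up to 46 uM final, 2 h at 37 C. GR nuclear translocation read as complemented b-gal luminescence after 1 h RT detection.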

[8] = target: Mitogen-activated protein kinase 10 (Mus musculus) (UniProt Q61831); test: JNK3 AlphaScreen Assay (AID 530; active = well fitted curve in either direction with a large enough effect, not every such curve was filed as active;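 note: kinase came from lysate of stimulated human HepG2 cells; signal reports phosphorylation of biotinylated GST-cJun 1-79 at Ser73 with 10 µM ATP; % is set by controls: 0 for no effect and ±100 for the full control effect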)
Outline: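 Activity was read by AlphaScreen after JNK3-containing HepG2 lysate (cytokine pre-activated) phosphorylated biotinylated GST-cJun with 10 uM ATP at room temperature. Phospho-Ser73 cJun antibody with Protein-A acceptor beads provided detection.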

[9] = target: 3',5'-cyclic-AMP phosphodiesterase 4B (Homo sapiens) (UniProt Q07343); test: qHTS Assay for Inhibitors of PDE-IV (AID 607; active = well fitted activation curve with a large enough effect in the main read-out, with a control signal flat, not every such curve was filed as active; note: % of control where 0% means no effect)
Outline: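 ACTOne HEK293 cells carry a modified cAMP-gated CNG channel and express endogenous PDE4; plated 1000 cells/well, compounds up to 22.9 uM final. Membrane-potential dye fluorescence (ex 535/em 590) was read; parental cells received 10 uM forskolin + 100 uM RO 20-1724.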

[10] = target: ATP-dependent 6-phosphofructokinase (Trypanosoma brucei brucei) (UniProt O15648); test: qHTS Assay to Find Inhibitors of T. brucei phosphofructokinase: hit validation (AID 492961)
Outline: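 Compounds titrated; %activity normalized to 0x and 1x enzyme controls, curve-fitted. Readout: ADP-Glo luminescence after 45 min room-temperature reaction of 1.25 nM PFK, 0.1 mM ATP, 0.5 mM F6P, pH 8.0.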

[11] = target: Ubiquitin carboxyl-terminal hydrolase 1 (Homo sapiens) (UniProt O94782); test: Inhibitors of USP1/UAF1: Pilot qHTS (AID 504865);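 note: rhodamine fluorescence freed from ubiquitin-rhodamine substrate followed over time; top concentration of the series differs between compounds; % is set by controls: 0 for no effect and ±100 for the full control effect; nearly all actives have a fitted effect of over 35% in size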
Outline: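 USP1/UAF1 complex (1nM) preincubated with compound 15 min at room temperature, then Ub-Rho substrate (150nM final) added. Fluorescence read kinetically at 480/540 nm, 6 reads every 60 seconds. Buffer: 50mM HEPES pH 7.8, 0.5mM EDTA, 0.1 mg/ml BSA, 1mM TCEP, 0.01% Tween-20.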

[12] = target: Luciferin 4-monooxygenase (Photinus pyralis) (UniProt P08659); test: Biochemical firefly luciferase enzyme assay for NPC (AID 624030);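 note: purified P. pyralis luciferase at 10 nM with luciferin and ATP substrate; 0% = DMSO and -100% = full luciferase inhibition by PTC124 control; nearly all actives have a fitted effect of over 70% in size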
Outline: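 Purified P. pyralis luciferase at 10 nM in 50 mM Tris Acetate (final), luminescence read within 5 minutes of enzyme addition to compounds. Activity normalised to PTC124 versus DMSO; concentration-response curves classed by r2, magnitude and activity.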

[13] = S16 Schwann cell viability assay (CellTiter-Glo assay) (AID 624031);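 note: native untransfected S16 rat Schwann cells; cellular ATP luminescence as a viability measure; plate controls were DMSO-treated cells for no effect and cell-free wells for full effect; nearly all actives have a fitted effect of over 70% in size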
Outline: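 Concentration-effect curves come from CellTiter-Glo luminescence of S16 rat Schwann cells after 24 h compound exposure. Each reading was normalized to DMSO wells (0%) and wells without cells, and curves were ranked by r2 and response magnitude.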

[14] = qHTS profiling for inhibitors of Plasmodium falciparum proliferation (AID 504749);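 note: 0% = DMSO vehicle and full inhibition = artemisinin control; nearly all actives have a fitted effect of over 60% in size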; conditions: P. falciparum in erythrocytes, SYBR Green DNA, 72 h, at 28.7 µM (top of the series)
Outline: (§1)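 Each compound contacts P. falciparum-infected red blood cells for 72 h at 37 C; lysis buffer (Tris, EDTA, saponin, Triton X, SYBR Green I) is added and fluorescence measured next morning; values normalized to controls.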

[15] = system: 3D7; test: as above; conditions: P. falciparum in erythrocytes, SYBR Green DNA, 72 h; series mostly up to 12.8 µM
Outline: as §1

[16] = system: 7G8; test: as above; conditions: P. falciparum in erythrocytes, SYBR Green DNA, 72 h; series mostly up to 12.8 µM
Outline: as §1

[17] = system: AA1029; test: as above; conditions: P. falciparum in erythrocytes, SYBR Green DNA, 72 h; series mostly up to 12.8 µM
Outline: as §1

[18] = system: AS120; test: as above; conditions: P. falciparum in erythrocytes, SYBR Green DNA, 72 h; series mostly up to 12.8 µM
Outline: as §1

[19] = system: ATS189; test: as above; conditions: P. falciparum in erythrocytes, SYBR Green DNA, 72 h; series mostly up to 12.8 µM
Outline: as §1

[20] = system: ATS95; test: as above; conditions: P. falciparum in erythrocytes, SYBR Green DNA, 72 h; series mostly up to 12.8 µM
Outline: as §1

[21] = system: C2A; test: as above; conditions: P. falciparum in erythrocytes, SYBR Green DNA, 72 h; series mostly up to 12.8 µM
Outline: as §1

[22] = system: CP185; test: as above; conditions: P. falciparum in erythrocytes, SYBR Green DNA, 72 h; series mostly up to 12.8 µM
Outline: as §1

[23] = system: CP191; test: as above; conditions: P. falciparum in erythrocytes, SYBR Green DNA, 72 h; series mostly up to 12.8 µM
Outline: as §1

[24] = system: CP192; test: as above; conditions: P. falciparum in erythrocytes, SYBR Green DNA, 72 h; series mostly up to 12.8 µM
Outline: as §1

[25] = system: CP194; test: as above; conditions: P. falciparum in erythrocytes, SYBR Green DNA, 72 h; series mostly up to 12.8 µM
Outline: as §1

[26] = system: CP201; test: as above; conditions: P. falciparum in erythrocytes, SYBR Green DNA, 72 h; series mostly up to 12.8 µM
Outline: as §1

[27] = system: CP203; test: as above; conditions: P. falciparum in erythrocytes, SYBR Green DNA, 72 h; series mostly up to 12.8 µM
Outline: as §1

[28] = system: CP211; test: as above; conditions: P. falciparum in erythrocytes, SYBR Green DNA, 72 h; series mostly up to 12.8 µM
Outline: as §1

[29] = system: CP215; test: as above; conditions: P. falciparum in erythrocytes, SYBR Green DNA, 72 h; series mostly up to 12.8 µM
Outline: as §1

[30] = system: CP217; test: as above; conditions: P. falciparum in erythrocytes, SYBR Green DNA, 72 h; series mostly up to 12.8 µM
Outline: as §1

[31] = system: CP237; test: as above; conditions: P. falciparum in erythrocytes, SYBR Green DNA, 72 h; series mostly up to 12.8 µM
Outline: as §1

[32] = system: CP238; test: as above; conditions: P. falciparum in erythrocytes, SYBR Green DNA, 72 h; series mostly up to 12.8 µM
Outline: as §1

[33] = system: CP247; test: as above; conditions: P. falciparum in erythrocytes, SYBR Green DNA, 72 h; series mostly up to 12.8 µM
Outline: as §1

[34] = system: CP250; test: as above; conditions: P. falciparum in erythrocytes, SYBR Green DNA, 72 h; series mostly up to 12.8 µM
Outline: as §1

[35] = system: CP252; test: as above; conditions: P. falciparum in erythrocytes, SYBR Green DNA, 72 h; series mostly up to 12.8 µM
Outline: as §1

[36] = system: CP256; test: as above; conditions: P. falciparum in erythrocytes, SYBR Green DNA, 72 h; series mostly up to 12.8 µM
Outline: as §1

Sequence of Glucocorticoid receptor (Homo sapiens) (P04150 whole entry, looked up, the tested form may be a part): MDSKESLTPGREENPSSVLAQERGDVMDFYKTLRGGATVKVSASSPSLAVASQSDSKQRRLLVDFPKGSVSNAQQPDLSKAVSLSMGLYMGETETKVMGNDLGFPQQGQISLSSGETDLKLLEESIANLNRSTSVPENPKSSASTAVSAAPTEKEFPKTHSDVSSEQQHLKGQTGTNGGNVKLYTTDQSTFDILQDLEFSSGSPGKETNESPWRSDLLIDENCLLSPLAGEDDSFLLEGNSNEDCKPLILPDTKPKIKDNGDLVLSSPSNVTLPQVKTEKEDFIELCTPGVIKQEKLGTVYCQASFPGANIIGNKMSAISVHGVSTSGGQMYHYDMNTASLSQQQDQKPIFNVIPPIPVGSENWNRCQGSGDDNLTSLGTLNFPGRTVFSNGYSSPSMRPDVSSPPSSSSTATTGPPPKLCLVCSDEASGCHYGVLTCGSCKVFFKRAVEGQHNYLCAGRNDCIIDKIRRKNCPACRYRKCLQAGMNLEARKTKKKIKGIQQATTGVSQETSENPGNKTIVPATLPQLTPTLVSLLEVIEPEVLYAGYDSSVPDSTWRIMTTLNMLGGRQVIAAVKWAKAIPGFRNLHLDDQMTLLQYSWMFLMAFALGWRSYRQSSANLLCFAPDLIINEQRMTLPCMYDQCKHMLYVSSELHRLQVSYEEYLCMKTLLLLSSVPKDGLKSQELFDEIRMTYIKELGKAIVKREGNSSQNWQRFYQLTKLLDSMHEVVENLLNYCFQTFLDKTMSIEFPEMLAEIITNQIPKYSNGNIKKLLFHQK
Sequence of Cytochrome P450 1A2 (Homo sapiens) (P05177 whole entry, looked up): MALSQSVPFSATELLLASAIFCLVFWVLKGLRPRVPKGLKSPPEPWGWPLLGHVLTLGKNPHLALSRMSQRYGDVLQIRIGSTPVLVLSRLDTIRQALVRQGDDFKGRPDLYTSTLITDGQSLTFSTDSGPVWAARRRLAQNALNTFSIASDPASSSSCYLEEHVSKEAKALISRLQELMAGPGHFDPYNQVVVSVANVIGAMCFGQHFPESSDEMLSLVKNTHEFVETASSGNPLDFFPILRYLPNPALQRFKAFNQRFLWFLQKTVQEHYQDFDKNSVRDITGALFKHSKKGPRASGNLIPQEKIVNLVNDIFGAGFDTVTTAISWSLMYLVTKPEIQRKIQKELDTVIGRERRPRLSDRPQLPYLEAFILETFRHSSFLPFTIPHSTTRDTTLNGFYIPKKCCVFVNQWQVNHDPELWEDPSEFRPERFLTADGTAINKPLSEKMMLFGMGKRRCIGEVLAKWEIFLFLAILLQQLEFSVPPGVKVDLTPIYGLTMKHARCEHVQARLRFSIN
Sequence of Lysosomal acid glucosylceramidase (Homo sapiens) (P04062 whole entry, looked up): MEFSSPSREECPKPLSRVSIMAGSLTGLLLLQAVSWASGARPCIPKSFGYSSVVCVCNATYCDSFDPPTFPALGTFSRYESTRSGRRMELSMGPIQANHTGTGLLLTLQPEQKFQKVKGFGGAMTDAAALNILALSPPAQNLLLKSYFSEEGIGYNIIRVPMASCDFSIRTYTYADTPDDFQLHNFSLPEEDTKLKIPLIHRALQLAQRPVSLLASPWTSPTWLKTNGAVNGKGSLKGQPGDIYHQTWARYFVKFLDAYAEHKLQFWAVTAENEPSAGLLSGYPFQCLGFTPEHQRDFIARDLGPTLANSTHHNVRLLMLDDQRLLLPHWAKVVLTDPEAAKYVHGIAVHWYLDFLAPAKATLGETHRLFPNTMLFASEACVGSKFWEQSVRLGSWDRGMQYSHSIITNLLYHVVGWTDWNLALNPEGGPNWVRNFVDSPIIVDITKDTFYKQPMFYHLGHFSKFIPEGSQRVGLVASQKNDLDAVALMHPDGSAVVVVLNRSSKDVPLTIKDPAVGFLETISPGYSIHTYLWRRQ
Sequence of ATP-dependent 6-phosphofructokinase (Trypanosoma brucei brucei) (O15648 whole entry, looked up): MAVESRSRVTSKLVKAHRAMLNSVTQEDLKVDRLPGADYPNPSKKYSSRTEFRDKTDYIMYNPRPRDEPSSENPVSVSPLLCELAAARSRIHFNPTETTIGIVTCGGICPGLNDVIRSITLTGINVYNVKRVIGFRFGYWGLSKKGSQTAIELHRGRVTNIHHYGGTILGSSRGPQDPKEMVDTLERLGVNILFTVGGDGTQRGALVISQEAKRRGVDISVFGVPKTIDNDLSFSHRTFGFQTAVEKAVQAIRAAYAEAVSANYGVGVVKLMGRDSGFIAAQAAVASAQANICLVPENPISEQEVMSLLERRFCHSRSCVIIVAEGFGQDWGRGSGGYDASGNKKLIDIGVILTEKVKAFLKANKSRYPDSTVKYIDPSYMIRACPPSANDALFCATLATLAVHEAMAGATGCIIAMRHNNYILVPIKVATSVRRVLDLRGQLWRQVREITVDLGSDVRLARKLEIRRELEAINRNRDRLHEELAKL
Sequence of 3',5'-cyclic-AMP phosphodiesterase 4B (Homo sapiens) (Q07343 whole entry, looked up): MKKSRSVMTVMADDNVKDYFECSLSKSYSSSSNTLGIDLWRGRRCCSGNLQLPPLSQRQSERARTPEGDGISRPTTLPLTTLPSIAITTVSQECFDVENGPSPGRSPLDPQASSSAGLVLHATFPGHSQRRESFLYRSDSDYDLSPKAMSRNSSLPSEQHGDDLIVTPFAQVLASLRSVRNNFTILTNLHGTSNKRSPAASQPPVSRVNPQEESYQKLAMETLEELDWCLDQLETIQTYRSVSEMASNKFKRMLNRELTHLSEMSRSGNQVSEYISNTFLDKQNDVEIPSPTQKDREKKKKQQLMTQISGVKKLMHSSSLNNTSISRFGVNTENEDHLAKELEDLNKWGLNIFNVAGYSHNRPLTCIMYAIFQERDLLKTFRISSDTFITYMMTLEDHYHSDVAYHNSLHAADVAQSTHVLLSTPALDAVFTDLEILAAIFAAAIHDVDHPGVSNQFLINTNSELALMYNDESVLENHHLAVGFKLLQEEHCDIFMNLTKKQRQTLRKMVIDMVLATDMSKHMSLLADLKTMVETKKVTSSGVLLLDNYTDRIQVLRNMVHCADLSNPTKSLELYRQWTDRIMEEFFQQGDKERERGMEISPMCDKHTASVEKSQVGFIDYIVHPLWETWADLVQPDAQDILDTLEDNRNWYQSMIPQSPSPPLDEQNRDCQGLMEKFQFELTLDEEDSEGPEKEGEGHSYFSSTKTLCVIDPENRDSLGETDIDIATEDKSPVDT
Sequence of Luciferin 4-monooxygenase (Photinus pyralis) (P08659 whole entry, looked up): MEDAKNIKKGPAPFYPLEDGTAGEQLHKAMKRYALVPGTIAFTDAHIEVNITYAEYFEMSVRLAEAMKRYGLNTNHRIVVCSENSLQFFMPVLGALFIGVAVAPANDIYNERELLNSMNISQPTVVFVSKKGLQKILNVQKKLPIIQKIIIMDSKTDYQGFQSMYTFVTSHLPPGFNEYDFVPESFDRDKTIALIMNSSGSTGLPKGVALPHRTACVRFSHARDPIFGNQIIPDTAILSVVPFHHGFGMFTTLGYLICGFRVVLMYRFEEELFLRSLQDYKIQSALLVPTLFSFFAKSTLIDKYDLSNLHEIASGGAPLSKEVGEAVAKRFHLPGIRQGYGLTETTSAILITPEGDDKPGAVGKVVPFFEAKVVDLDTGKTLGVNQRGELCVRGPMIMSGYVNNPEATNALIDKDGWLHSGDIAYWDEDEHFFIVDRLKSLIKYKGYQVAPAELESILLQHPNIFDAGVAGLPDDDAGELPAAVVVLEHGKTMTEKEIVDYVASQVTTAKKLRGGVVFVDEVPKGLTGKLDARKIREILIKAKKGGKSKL
Sequence of Ubiquitin carboxyl-terminal hydrolase 1 (Homo sapiens) (O94782 whole entry, looked up): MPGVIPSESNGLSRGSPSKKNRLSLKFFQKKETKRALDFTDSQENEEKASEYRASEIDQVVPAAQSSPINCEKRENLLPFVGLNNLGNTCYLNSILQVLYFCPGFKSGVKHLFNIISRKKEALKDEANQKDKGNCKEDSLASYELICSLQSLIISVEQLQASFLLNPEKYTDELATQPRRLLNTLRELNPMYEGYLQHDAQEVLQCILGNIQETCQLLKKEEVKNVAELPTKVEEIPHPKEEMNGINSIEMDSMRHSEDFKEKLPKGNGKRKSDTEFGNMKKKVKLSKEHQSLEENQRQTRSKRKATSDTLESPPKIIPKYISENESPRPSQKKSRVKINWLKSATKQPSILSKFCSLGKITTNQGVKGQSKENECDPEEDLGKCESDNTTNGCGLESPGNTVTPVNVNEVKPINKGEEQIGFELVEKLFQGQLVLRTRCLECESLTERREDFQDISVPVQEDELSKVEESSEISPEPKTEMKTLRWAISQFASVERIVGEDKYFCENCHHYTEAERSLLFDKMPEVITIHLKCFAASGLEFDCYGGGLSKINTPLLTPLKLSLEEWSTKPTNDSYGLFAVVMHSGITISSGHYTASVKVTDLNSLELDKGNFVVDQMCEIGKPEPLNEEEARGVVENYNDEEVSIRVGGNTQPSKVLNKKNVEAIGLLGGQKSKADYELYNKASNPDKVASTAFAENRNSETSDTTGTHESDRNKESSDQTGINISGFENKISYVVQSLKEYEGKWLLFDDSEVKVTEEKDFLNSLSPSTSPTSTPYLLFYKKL

O=C(O)[C@@H]1CCCN1
inactive: Potency [1] > 11.4 µM | outcome [2] | Potency [3] | activity change, negative = inhibition [4] -2.98% [at 7.69 µM] | outcome [5] | Potency [6] > 46 µM | Potency [7] > 9.22 µM | Potency [8] | outcome [9] | outcome [10] | Potency [11] | Potency [12] | outcome [13] | activity, negative = inhibition ([14]; parasite line A) 3.04% | activity, negative = inhibition ([14]; parasite line B) -1.27% | Potency [15] | Potency [16] | Potency [17] | Potency [18] | Potency [19] | Potency [20] | Potency [21] | Potency [22] | Potency [23] | Potency [24] | Potency [25] | Potency [26] | Potency [27] | Potency [28] | Potency [29] | Potency [30] | Potency [31] | Potency [32] | Potency [33] | Potency [34] | Potency [35] | Potency [36]
